Screens (PubChem)
LASV entry inh: inhibitors of Lassa virus binding or cell entry; Lassa virus pseudotype entry inhibition, cell reporter; Potency, µM (titrated, usually from 37.9 µM), for the others: top-dose activity change, negative = inhibition, actives largely listed as inhibitors; 300,000 tested, 1.2% active; AID 540256; calls by dose curve; tested in HEK293 cells; note: potency is the fitted concentration of half-maximal effect; % is set by controls: 0 for no effect and ±100 for the full control effect; nearly all actives have a fitted effect of over 50% in size
MARV entry inh: blocks Marburg virus binding to or entry into cells. Potency, µM (top dose mostly 37.8 µM), without a hit: top-dose activity change, negative = inhibition, hits mostly inhibitors. 300,000 tested, 1.8% active. Marburg virus pseudotyped entry inhibition, cell reporter; calls by dose curve; tested in HEK293 cells; note: potency is the fitted concentration of half-maximal effect; % is set by controls: 0 for no effect and ±100 for the full control effect
Shiga toxin inh: inhibitors of Shiga toxin in Vero cells. AID 2315. inhibition, % at 38.7 µM. 290,000 tested, 9.2% active. Vero cells, Shiga toxin protein synthesis inhibition reporter; in the data active = inhibition mostly above about 28%, no sharp cut-off; inactive = mostly below about 43%; note: 0% is about no effect
CHX counter: counter-screen for Shiga toxin inhibitors: cycloheximide protein synthesis inhibition. 300,000 tested, 12% active. AID 2314. max response, %. cell reporter, cycloheximide protein synthesis inhibition counterscreen; in the data active = max response mostly above about 13%, no sharp cut-off; inactive = mostly below about 14%; note: read at 38.3 µM for the half of the compounds with a filed dose; 0% is about no effect
Pf growth 96h: P. falciparum growth inhibition at 96 hour, primary screen for plastid delayed-death inhibitors | Potency, µM (titrated, usually from 28.7 µM), inactives show top-dose activity change, negative = inhibition, most hits filed as inhibitors | 320,000 tested, 6.9% active | P. falciparum luciferase reporter growth, 96 h; note: potency is the fitted concentration of half-maximal effect; % is set by controls: 0 for no effect and ±100 for the full control effect
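P. falciparum expressing integrated firefly luciferase grown in erythrocytes (2% hematocrit, 0.05% parasitemia final) with compounds for 96 hours at 37 C, 5% CO2. Growth inhibition read as loss of luminescence after adding luciferase detection reagent.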
Pf growth 48h: inhibits P. falciparum growth in the first generation, 48 h | 310,000 tested, 5.9% active | AID 504832 | P. falciparum luciferase growth in erythrocytes, 48 h | Potency, µM (top dose mostly 28.7 µM), for inactives: at the top dose activity change, negative = inhibition, hits mostly inhibitors; note: potency is the fitted concentration of half-maximal effect; % is set by controls: 0 for no effect and ±100 for the full control effect
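Cell-based growth assay: transgenic P. falciparum expressing firefly luciferase, cultured in red cells within RPMI 1640 containing 0.5% w/v Albumax, 24 mM bicarbonate and gentamycin. A drop in luciferase activity indicates inhibition.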
Active calls of the source: *; i = inactive; ? = inconclusive; nt = no result shown; [ ] = another dose, or the depositor's remark. Sampled rows, rich in hits. Any-hit rate of the full collection: about 19%. Unless noted, calls come from the whole dose curve; as a rule, active = well fitted inhibition curve with a large enough effect; inconclusive = small, poorly fitted or top-dose-only effect, or another doubt; inactive = no such curve, though single readings can be large or run the other way.

SMILES | LASV entry inh | MARV entry inh | Shiga toxin inh | CHX counter | Pf growth 96h | Pf growth 48h
COc1ccc(/C=N/n2c(C)nc3ccccc3c2=O)cc1OC | 7.7% | 12.1% | -4.3 | 15.1 | 30.6% | 30.1%
C=CCN(c1ccc(C(=O)NCCc2ccccc2)cc1)S(C)(=O)=O | 9.2% | 21.4% | 44.5 | 40.3* | 73.7% | nt
CCc1ccccc1NC(=O)CNC(=O)CCc1nc2sc3c(c2c(=O)[nH]1)CCCC3 | 2.9%[46.1 µM] | 0.4% | nt | nt | 3.4% | 4.6%
CC(C)(C)C(=O)/C=C1\NC(=O)CS1 | 12.5% | -5.5%[46.1 µM] | 14.9 | -1.1 | 7.4% | -3.0%
COc1cccc(NC(=O)c2cc(-c3cccnc3)nc3c(Cl)cccc23)c1 | -0.3% | ? | -8.2 | -2.5 | 1.85µM* | 2.08µM*
Cc1ccc(CONC(=O)c2ccc(OC(F)F)cc2)cc1 | -26.2%[46.1 µM] | ? | 68.7* | 23.8* | 55.2% | 16.2%
COCCn1c(C)cc(C(=O)COC(=O)c2ccc(Br)o2)c1C | ? | ? | 55.5* | 28.9* | 31.4% | 252.6%
CCn1cc([N+](=O)[O-])c(C(=O)Nc2nc3ccc(OC)cc3s2)n1 | nt | nt | 40.9 | 15.0* | 6.6% | 38.4%
CCC(=O)N1CCN=C1SCc1ccc(Cl)cc1 | 3.8% | -15.2% | -8.7 | -1.1 | -18.7% | ?
Cc1ccccc1OCC(O)Cn1nnc2ccccc21 (stereo unspecified) | ? | ? | 79.4* | 50.3* | ? | 49.6%
COc1cccc(-c2noc(C3CCCN(C(=O)CC(C)(C)C)C3)n2)c1 (stereo unspecified) | nt | nt | 16.4 | 1.0 | i | -17.0%
COc1ccc(NC(=O)CCc2c(C)nc3c(c2C)c(=O)n(C)c(=O)n3C)cc1OC | 11.5%[46.1 µM] | -18.1%[46.1 µM] | nt | nt | nt | nt
CCOc1cccc(CC(=O)NCc2ccc3c(c2)CCN3C(=O)c2ccc(F)cc2)c1OCC | 0.1%[46.1 µM] | nt | nt | nt | nt | nt
CCSC1=C(C#N)C2(CCCC2)C(C#N)=C(N)N1 | 10.2% | ? | 13.1 | 9.9 | -4.2% | 9.28µM*
CC1(C)OC2CC3C4CCC5=CC(=O)CCC5(C)C4(F)C(O)CC3(C)C2(C(=O)CO)O1 (stereo unspecified) | 6.7%[46.1 µM] | 8.9%[46.1 µM] | nt | nt | nt | nt
Cc1cc(C)c(S(=O)(=O)NCCCn2ccnc2)cc1C | ? | 3.55µM* | nt | -2.5 | 12.5% | 8.8%
O=C(/C=C/c1ccccc1)Nc1ccc(NC(=O)c2cccs2)cc1 | nt | nt | 3.3 | -5.1 | 2.5% | -3.0%
O=C(Cn1nnc2ccccc21)c1ccc(Cl)cc1 | nt | nt | 54.4* | 40.5* | 33.1% | 58.6%
Cn1c(=O)c(C(=O)COC(=O)c2cc(-c3ccco3)nc3ccccc23)c(N)n(CC2CC2)c1=O | -26.4% | -9.8% | 31.0 | 21.9* | 8.28µM* | ?
C=CCn1c(SCc2c(C)noc2C)nc2sc3c(c2c1=O)CCCCC3 | -24.9% | ? | -7.4 | -2.9 | nt | 1.85µM*
Cc1c(Br)c(C(=O)NNC(=O)c2ccc(C(C)(C)C)cc2)nn1C | nt | nt | 33.2 | 27.0* | 31.7% | 24.1%
COC(=O)Nc1c(-c2ccccc2)nc2ccc(Cl)cn12 | 9.7% | 16.8% | -3.5 | -2.5 | ? | 1.9%
O=C(NC(=C(Cl)Cl)P(=O)(c1ccccc1)c1ccccc1)c1ccccc1 | -1.6% | -44.7% | -7.3 | 8.3 | -15.0% | -27.5%
Cn1cnnc1SCc1ccccc1Br | 14.1% | -2.8% | -7.3 | -2.9 | -7.7% | nt
Cc1ccc(CNC(=O)CCn2nc(-c3ccc(Cl)cc3)ccc2=O)cc1 | 18.4%[14.3 µM] | -0.1% | -22.5 | 10.3 | 9.3% | -7.0%
SMILES | LASV entry inh | MARV entry inh | Shiga toxin inh | CHX counter | Pf growth 96h | Pf growth 48h
CCOc1ccccc1Oc1ccc(C(F)(F)F)cn1 | -3.0% | 4.6% | 15.5 | -3.6 | ? | 11.8%
COc1ccc2cc3cc(C(=O)N4CCN(C5CCCCC5)CC4)oc3nc2c1 | nt | nt | 6.8 | 6.3 | -21.2% | ?
C/C(N)=C(/C#N)C(=O)COC(=O)c1cc2c(s1)CCCC2 | 11.7%[46.1 µM] | 20.8%[46.1 µM] | 60.1* | 34.7* | 126.7% | 92.6%
O=C(Nc1cccc(F)c1)C1CCN(c2nc3ccccc3[nH]2)CC1 | 7.6%[46.1 µM] | nt | nt | nt | nt | nt
Cc1cc(C)nc(NS(=O)(=O)c2ccc(N3Cc4ccccc4C3=O)cc2)n1 | 19.3% | 4.7% | 21.1 | -2.5 | -19.1% | 3.9%
COC(=O)c1ccc(OCC(=O)c2cccc(OC)c2)cc1 | 15.8% | ? | 64.5* | 42.8* | 1.7% | 149.3%
